Screening results (PubChem BioAssay)
Shiga toxin inh: A qHTS for Small Molecule Inhibitors of Shiga Toxin | Vero cells, Shiga toxin protein synthesis inhibition reporter | inhibition, % at 38.7 µM | 9.2% of 290,000 active | AID 2315, 2010; in the data active means inhibition mostly above about 28%, no sharp cut-off; inactive means mostly below about 43%; further: 0% is about no effect
Pf growth 96h: Primary qHTS for delayed death inhibitors of the malarial parasite plastid, 96 hour incubation. AID 504834, 2011. 6.9% of 320,000 active. P. falciparum luciferase reporter growth, 96 h. Potency, µM (titrated, usually from 28.7 µM), inactives show at the highest dose activity change, negative = inhibition, most hits filed as inhibitors; further: potency means the concentration at half of the fitted maximal effect; on the % scale 0 is the no-effect control and ±100 the full control effect
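Luminescence readout: decreased luciferase signal marks inhibited growth of reporter-expressing P. falciparum in infected red cells (2% hematocrit, 0.05% parasitemia final), exposed to compound two generations (96 h, 37 C, 5% CO2).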
Pf growth 48h: Primary qHTS for delayed death inhibitors of the malarial parasite plastid, 48 hour incubation | P. falciparum luciferase growth in erythrocytes, 48 h | Potency, µM (doses to about 28.7 µM), inactives show at the top dose activity change, negative = inhibition, most hits filed as inhibitors | 5.9% of 310,000 active | AID 504832, 2011; further: potency means the concentration at half of the fitted maximal effect; on the % scale 0 is the no-effect control and ±100 the full control effect
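Cell-based growth assay: transgenic P. falciparum expressing firefly luciferase, cultured in red cells within RPMI 1640 containing 0.5% w/v Albumax, 24 mM bicarbonate and gentamycin. A drop in luciferase activity indicates inhibition.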
Lassa entry inh: qHTS for Inhibitors of binding or entry into cells for Lassa Virus. Lassa virus pseudotype entry inhibition, cell reporter. Potency, µM (doses to about 37.9 µM), for the others: at the highest dose activity change, negative = inhibition, most hits filed as inhibitors. 1.2% of 300,000 active; calls by dose curve; tested in HEK293 cells; further: potency means the concentration at half of the fitted maximal effect; on the % scale 0 is the no-effect control and ±100 the full control effect; nearly all actives have a fitted effect of over 50% in size
CHX counter: Cycloheximide Counterscreen for Small Molecule Inhibitors of Shiga Toxin | 12% of 300,000 active | max response, % | cell reporter, cycloheximide protein synthesis inhibition counterscreen | AID 2314, 2010; in the data active means max response mostly above about 13%, no sharp cut-off; inactive means mostly below about 14%; further: read at 38.3 µM for the half of the compounds with a filed dose; 0% is about no effect
MARV entry inh: qHTS for inhibitors of binding or entry into cells for Marburg Virus. Marburg virus pseudotyped entry inhibition, cell reporter. 1.8% of 300,000 active. Potency, µM (doses to about 37.8 µM), for the others: at the top dose activity change, negative = inhibition, hits mostly inhibitors. AID 540276, 2011; calls by dose curve; tested in HEK293 cells; further: potency means the concentration at half of the fitted maximal effect; on the % scale 0 is the no-effect control and ±100 the full control effect
The depositor's hits bear a star; ? = inconclusive; . = not tested or not shown; + = active, no number; [ ] = dose if it differs, or a comment. Rows were chosen to be rich in hits. Some 19% of all compounds tested hit in one or more screens of this group. Unless noted, the call rests on the fitted dose curve; in most records, active means well fitted inhibition curve with a large enough effect; inconclusive means small, poorly fitted or top-dose-only effect, or another doubt; inactive means no such curve, though single readings can be large or run the other way.

SMILES	Shiga toxin inh	Pf growth 96h	Pf growth 48h	Lassa entry inh	CHX counter	MARV entry inh
O=C(c1ccc(Cl)cc1)N1CCc2c([nH]c3ccccc23)C1C(F)(F)F (configuration not stated)	22	?	50%	?	9	11µM*
CCN(CC(=O)NC1CCS(=O)(=O)C1)C(=O)/C=C/c1cccs1 (configuration not stated)	-3	18%	-3%	5%	1	10%
CCOC(=O)CN(C(=O)CSc1nnc2c(n1)[nH]c1ccc(OC)cc12)c1ccc(F)cc1	-17	7%	9.3µM*	?	8	0%
CC(C)(C)NC(=O)C(Cc1ccccc1)NS(=O)(=O)c1cccc2nsnc12 (configuration not stated)	-2	91%	?	-5%	-3	17%
Cc1c(-n2cc(C(=O)c3cc(Cl)ccc3O)cc(C#N)c2=O)c(=O)n(-c2ccccc2)n1C	13	0%	0%	-1%	-3	1%
O=C(Nc1ccc(Cl)cn1)c1cccc2ccccc12	.	5%	30%	.	18*	.
O=C(O)c1cc(N/N=C/c2c[nH]c3ccccc23)ccc1Cl	+	335%	96%	-21%	58*	-19%
Cc1cc(=O)n2c(n1)NC(Nc1cccc(C)c1C)=NC2c1ccc(F)cc1 (configuration not stated)	-7	1%	?	-10%[46.1 µM]	-1	?
CC(=C/c1ccccc1)/C=N/n1c(C)n[nH]c1=S	47	12µM*	10%	.	30*	.
COc1ccccc1OCCC(=O)OCC(=O)Nc1cccc(Br)c1	-5	32%	3%	?	-2	-1%
CCCCCCCCNC(=S)NCCN1CCCCC1	-3	0%	8.3µM*	?	13	15µM*
C/C(=N\NC(=O)c1cccnc1)c1ccc(C)c([N+](=O)[O-])c1	13	-28%	4%	.	11	.
Cc1ccc2sc(N(CCCN(C)C)C(=O)CCS(=O)(=O)c3ccccc3)nc2c1C	-1	6.6µM*	39%	.	10	.
O=C(N/C(=C\c1ccco1)C(=O)N1CCOCC1)c1ccc([N+](=O)[O-])cc1	-1	4.7µM*	15%	-3%[46.1 µM]	1	7%[46.1 µM]
Cc1cccc(N2CCN(C3=NC(=O)C(Cc4ccccc4)S3)CC2)c1 (configuration not stated)	-8	12µM*	-14%	-11%	-1	6%
CCc1noc(C)c1C(=O)Nc1nc(-c2cc(C)ccc2C)c(C)s1	-13	10µM*	?	?	-4	?
COc1ccc(-c2nnnn2CCc2ccccc2)cc1	23	12%	21%	4%	19*	20%
Cc1ccc(C)c(N2CCN(C(=O)CN(C)S(=O)(=O)c3ccc4c(c3)CCC(=O)N4)CC2)c1	-14	2.3µM*	.	.	-1	3%
CSc1ccccc1OCc1cc(C(=O)NC2CCOC(C)(C)C2)no1 (configuration not stated)	97*	?	-30%	-8%	22*	25%
CCOc1ccc2nc(NC(=O)CN3CCOCC3)sc2c1	87*	1%	4.1µM*	2%	37*	?
Cc1cccc(C(=O)N/N=C/c2cc(Br)c(Br)o2)c1	33*	?	?	?	19	?
O=C(CC1C(=O)NCCN1Cc1ccccc1C(F)(F)F)NC1CCCC1 (configuration not stated)	6	-30%	30%	7%	-1	-2%
CCOc1ccc2ccccc2c1/C=N/NC(=O)c1cc(C)[nH]n1	-5	12%	-6%	-22%[46.1 µM]	-3	-18%[46.1 µM]
Cc1ccc(-c2c[n+](CC(=O)OCc3ccccc3)c3n2CCC3)cc1	-3	16%	20%	3%	-2	?
S=C(NCCN1CCOCC1)Nc1cccc(Cl)c1	-4	-27%	-8%	6%	-2	?
O=C(CCCN1C(=O)c2ccccc2C1=O)N1CCC(c2ccccc2)C1 (configuration not stated)	-22	50%	.	-8%	-2	0%
CC(C)CC1NC(=O)C(CCCN)NC(=O)C(C(C)C)NC(=O)C2CCCN2C(=O)C(Cc2ccccc2)NC(=O)C(CC(C)C)NC(=O)C(CCCN)NC(=O)C(C(C)C)NC(=O)C2CCCN2C(=O)C(Cc2ccccc2)NC1=O (configuration not stated)	.	2.4µM*	-99%	.	.	.
CCOC(=O)CSc1nc2c(sc(=S)n2-c2ccccc2OC)c(=O)n1Cc1ccco1	-2	9%	?	5%	-2	-4%
N/C(=N\OS(=O)(=O)c1ccccc1)c1ccncc1	25	8.3µM*	?	-22%	-2	-3%
